Drawing on PMC8384837, “Expanding the binding specificity for RNA recognition by a PUF domain”, this text covers binding signal for nine sequences.

Common to all, as to experiment: yeast three-hybrid, YBZ-1, SC-Leu-His + 0.5 mM 3-AT, 4 days
Settings in all cases: tags: N-Gal4 AD-HA kept; label: inside an RPR1-promoter hybrid RNA with tandem MS2 sites; ssRNA

One assay deals with PUM1 PUF domain R4-LGL (Homo sapiens, UniProt Q14671 828-1176, N971L;H972G;Q975L). Summed up: (§1)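 Each repeat of the Pumilio-1 PUF domain was randomized at its three base-contacting residues, and these libraries were co-expressed from a centromeric plasmid with matching RNA elements in strain YBZ-1. After four days on SC-Leu (input) or SC-Leu-His + 0.5 mM 3-AT (selection), the repeat regions were PCR-amplified and Illumina-sequenced. The interaction score compares variant frequency between input and selection as a log change, computed in log2 with a pseudocount of 1 for absent variants.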

Another assay has as its target T1, PUM1 PUF domain R6-FYQ (Homo sapiens, UniProt Q14671 828-1176, N1043F).
T1 sequence: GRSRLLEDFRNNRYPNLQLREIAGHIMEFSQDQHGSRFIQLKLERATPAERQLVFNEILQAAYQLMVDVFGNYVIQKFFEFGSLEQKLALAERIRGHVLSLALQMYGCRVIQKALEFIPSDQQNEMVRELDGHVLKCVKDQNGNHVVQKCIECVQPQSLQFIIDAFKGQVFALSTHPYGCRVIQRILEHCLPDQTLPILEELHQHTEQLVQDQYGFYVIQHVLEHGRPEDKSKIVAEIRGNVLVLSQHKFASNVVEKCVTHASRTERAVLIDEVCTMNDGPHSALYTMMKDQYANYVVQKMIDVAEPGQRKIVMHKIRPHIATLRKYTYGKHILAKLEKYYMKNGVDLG
Summed up:
as §1

For a further assay, the target named is PUM1 PUF domain R3-CRV (Homo sapiens, UniProt Q14671 828-1176, Q939V). Summed up:
as §1

Another assay has as its target PUM1 PUF domain R7-RRV (Homo sapiens, UniProt Q14671 828-1176, S1079R;N1080R;E1083V). A digest of the protocol:
as §1

The next assay concerns the target PUM1 PUF domain R3-RVQ (Homo sapiens, UniProt Q14671 828-1176, C935R;R936V). A digest of the protocol: as §1
A further assay addresses PUM1 PUF domain R7-IFV (Homo sapiens, UniProt Q14671 828-1176, S1079I;N1080F;E1083V). A digest of the protocol:
as §1

The target in another assay is PUM1 PUF domain R5-RAD (Homo sapiens, UniProt Q14671 828-1176, C1007R;R1008A;Q1011D). A digest of the protocol:
as §1

In the next assay the target is PUM1 PUF domain R5-LYD (Homo sapiens, UniProt Q14671 828-1176, C1007L;R1008Y;Q1011D). Summed up:
as §1

The target in another assay is PUM1 PUF domain R3-FSR (Homo sapiens, UniProt Q14671 828-1176, C935F;R936S;Q939R). Summed up: as §1
A further assay addresses PUM1 PUF domain R5-QCL (Homo sapiens, UniProt Q14671 828-1176, C1007Q;R1008C;Q1011L). A digest of the protocol:
as §1

Take “GGCUAGAACUAGUGGAUCCCCCGGCGCCCGGCGGCUCGAGCCCGGGUAAGUGUAAAUAGUCUGCAUGCCGCCGGGCGCCAUGCCUGCAGGUCGACUCUAGAAAACAUG”: the binding signal is 3.33 log2 enrichment (interaction score) with PUM1 PUF domain R4-LGL, 4.7 log2 enrichment (interaction score) in the assay with PUM1 PUF domain R6-FYQ and 2.9 log2 enrichment (interaction score) with PUM1 PUF domain R3-CRV.

Take “GGCUAGAACUAGUGGAUCCCCCGGCGCCCGGCGGCUCGAGCCCGGGUAAGUCUAAAUAGUCUGCAUGCCGCCGGGCGCCAUGCCUGCAGGUCGACUCUAGAAAACAUG”: the binding signal with PUM1 PUF domain R7-RRV is 4.92 log2 enrichment (interaction score). On to “GGCUAGAACUAGUGGAUCCCCCGGCGCCCGGCGGCUCGAGCCCGGGUAAGUGUAAUUAGUCUGCAUGCCGCCGGGCGCCAUGCCUGCAGGUCGACUCUAGAAAACAUG”, for which the results for the binding signal with PUM1 PUF domain R3-CRV and with PUM1 PUF domain R3-RVQ were 1.05 log2 enrichment (interaction score) and 2.03 log2 enrichment (interaction score), respectively. “GGCUAGAACUAGUGGAUCCCCCGGCGCCCGGCGGCUCGAGCCCGGGUAAGUUUAAAUAGUCUGCAUGCCGCCGGGCGCCAUGCCUGCAGGUCGACUCUAGAAAACAUG”: in the assay with PUM1 PUF domain R7-RRV, the binding signal was 4.01 log2 enrichment (interaction score). Turning to “GGCUAGAACUAGUGGAUCCCCCGGCGCCCGGCGGCUCGAGCCCGGGUAAGUAUAAAUAGUCUGCAUGCCGCCGGGCGCCAUGCCUGCAGGUCGACUCUAGAAAACAUG”, the binding signal with PUM1 PUF domain R7-IFV is 2.59 log2 enrichment (interaction score). Consider “GGCUAGAACUAGUGGAUCCCCCGGCGCCCGGCGGCUCGAGCCCGGGUAAGUGUUAAUAGUCUGCAUGCCGCCGGGCGCCAUGCCUGCAGGUCGACUCUAGAAAACAUG”, for which the binding signal in the assay with PUM1 PUF domain R5-RAD was 1.31 log2 enrichment (interaction score); in the assay with PUM1 PUF domain R5-LYD it was 3.06 log2 enrichment (interaction score).

On to “GGCUAGAACUAGUGGAUCCCCCGGCGCCCGGCGGCUCGAGCCCGGGUAAGUGUAAGUAGUCUGCAUGCCGCCGGGCGCCAUGCCUGCAGGUCGACUCUAGAAAACAUG”, for which the binding signal was 3.48 log2 enrichment (interaction score) with PUM1 PUF domain R3-FSR and 1.31 log2 enrichment (interaction score) in the assay with PUM1 PUF domain R3-CRV.

Regarding “GGCUAGAACUAGUGGAUCCCCCGGCGCCCGGCGGCUCGAGCCCGGGUAAGUGUGAAUAGUCUGCAUGCCGCCGGGCGCCAUGCCUGCAGGUCGACUCUAGAAAACAUG”, in the assay with PUM1 PUF domain R5-QCL, the binding signal was 2.87 log2 enrichment (interaction score).

On to “GGCUAGAACUAGUGGAUCCCCCGGCGCCCGGCGGCUCGAGCCCGGGUAAGUGUCAAUAGUCUGCAUGCCGCCGGGCGCCAUGCCUGCAGGUCGACUCUAGAAAACAUG”, for which the binding signal in the assay with PUM1 PUF domain R5-RAD is 2.61 log2 enrichment (interaction score).
